For 14 compounds, growth results are on record in PubChem BioAssay (NCI).

Some test systems named below: NCI-H23 lung; NCI-H226 lung; NCI-H322M lung; HOP-62 NSCLC; NCI-H460 lung; HOP-92 NSCLC; NCI-H522 lung; A549/ATCC NSCLC; 786-0 renal; COLO 205 colon.
Experiment in all cases: NCI-60 one-dose screen, 48 h (100 = growth as untreated, 0 = no growth, -100 = all killed)
What all share (conditions): 10 µM unless noted

The structures appear in SMILES notation. Compounds without any hit were thinned out: in the full panel of roughly 83,000, 20% have a hit.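 96-well plates, one dose, 48 hours. Percent growth reported; active if below 10.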 A number with no mark means an inactive call. Calls of active or inactive are those of the source.

`CC(=O)O[C@H]1C[C@@H]2C(C)(C)C(=O)CC[C@@]2(C)c2ccc(C(C)C)cc21`: the growth in the assay on NCI-H23 lung is 102%; in the assay on NCI-H226 lung, 101%; in the assay on NCI-H322M lung, 109%; with HOP-62 NSCLC, 109%; in the assay with NCI-H460 lung, 107%; with HOP-92 NSCLC it was 96.5%. For the same compound, the growth in the assay with NCI-H522 lung is 98.3%; with A549/ATCC NSCLC it was 107%; in the assay with 786-0 renal, 93.9%; with COLO 205 colon, 115%.
Take `c1ccc(CCNc2c3ccccc3nc3ccccc23)cc1`: the growth in the assay with NCI-H23 lung was 38.6%; with NCI-H226 lung, 56.3%; in the assay on NCI-H322M lung, 46.6%; with HOP-62 NSCLC it was 55.1%; in the assay on NCI-H460 lung, 15.3%; with HOP-92 NSCLC it was -1.55% (active). Moreover, the growth in the assay with NCI-H522 lung is 39.8%; with A549/ATCC NSCLC, 32.7%; in the assay on 786-0 renal it was 38.1%; with COLO 205 colon it was 21.2%.
As for `CN(C)CCN1C(=O)c2cccc3c(/C=C/CN4C(=O)c5cccc6cccc(c56)C4=O)ccc(c23)C1=O`, the growth in the assay with NCI-H23 lung was 93.8%; in the assay on NCI-H226 lung it was 98.7%; with NCI-H322M lung it was 84.3%; in the assay on HOP-62 NSCLC, 88.9%; in the assay with NCI-H460 lung it was 93.7%; in the assay on HOP-92 NSCLC, 94.2%. The growth with NCI-H522 lung was 101%; in the assay on A549/ATCC NSCLC, 85.3%; in the assay with 786-0 renal, -84.5% (active); with COLO 205 colon it was 82.1%.
Regarding `COc1ccc2nc(Cl)c(/C=C3\CC(c4ccccc4)=NN(c4ccccc4)C3=O)cc2c1`, the growth is 78.8% with NCI-H23 lung; 55.6% with NCI-H226 lung; 74.6% with NCI-H322M lung; 48.4% in the assay with HOP-62 NSCLC; 67.8% in the assay with NCI-H460 lung; -20.3% (active) with HOP-92 NSCLC. For the same compound, the growth in the assay with NCI-H522 lung is 65.6%; with A549/ATCC NSCLC, 65.2%; in the assay with 786-0 renal, -4.27% (active); with COLO 205 colon it was 99.3%.
On to `CC(C)(C)n1cc(-c2ccnc(NCCCNS(=O)(=O)c3cccc4ccccc34)c2)c(-c2cccc(F)c2)n1`, for which the growth in the assay on NCI-H23 lung was 68.3%; with NCI-H226 lung it was 85.6%; with NCI-H322M lung it was 92.9%; in the assay on HOP-62 NSCLC it was 92.2%; with NCI-H460 lung, 73.3%; with HOP-92 NSCLC, 46.8%. Further, the growth was 80.5% in the assay with NCI-H522 lung, 73.4% in the assay with A549/ATCC NSCLC, 71.2% in the assay with 786-0 renal and 68.8% with COLO 205 colon.
Turning to `CNC(=O)c1cc(Oc2cccc3nc(NC(=O)Nc4cc(C(F)(F)F)ccc4Cl)ccc23)ccn1`, the growth in the assay with NCI-H23 lung was 80%; in the assay with NCI-H226 lung it was 99.1%; in the assay on NCI-H322M lung, 101%; in the assay on HOP-62 NSCLC, 95.2%; with NCI-H460 lung, 101%; in the assay with HOP-92 NSCLC, 115%. Besides, the growth was 94% with NCI-H522 lung, 90% in the assay with A549/ATCC NSCLC, 68.8% in the assay with 786-0 renal and 67.5% in the assay with COLO 205 colon.
Regarding `NC1(CO)COC(c2ccccc2)OC1` (stereo not given), the growth was 109% with NCI-H23 lung; 103% with NCI-H226 lung; 100% with NCI-H322M lung; 104% in the assay with HOP-62 NSCLC; 108% with NCI-H460 lung; 96.7% in the assay with HOP-92 NSCLC. The growth in the assay on NCI-H522 lung was 87.1%; in the assay with A549/ATCC NSCLC, 101%; with 786-0 renal it was 106%; in the assay on COLO 205 colon, 107%.
For `O=S(=O)(Nc1cc(Sc2cccc3cccnc23)c(O)c2ccccc12)c1ccccc1`, the growth was 28.8% in the assay on NCI-H23 lung; 46.3% in the assay on NCI-H226 lung; 28.3% in the assay on NCI-H322M lung; 47.3% in the assay with HOP-62 NSCLC; 3.5% (active) in the assay with NCI-H460 lung; 33.1% in the assay on HOP-92 NSCLC. Besides, the growth in the assay with NCI-H522 lung was -37.3% (active); in the assay with A549/ATCC NSCLC it was 15.7%; in the assay with 786-0 renal, 36.6%; in the assay on COLO 205 colon, -47.6% (active).
Regarding `O=C(Nc1ncccc1OCc1ccccc1)NC1CCCCCC1`, the growth was 89.8% in the assay on NCI-H23 lung; 73.8% in the assay on NCI-H226 lung; 88.2% in the assay with NCI-H322M lung; 102% in the assay with HOP-62 NSCLC; 93.5% in the assay on NCI-H460 lung; 68.4% in the assay with HOP-92 NSCLC. The growth with NCI-H522 lung was 72.6%; with A549/ATCC NSCLC, 97.8%; in the assay with 786-0 renal, 89.6%; in the assay on COLO 205 colon it was 103%.
`C[n+]1ccc(CCc2c[nH]c3ccccc23)cc1`: the growth was 102% in the assay on NCI-H23 lung; 109% with NCI-H226 lung; 93.4% in the assay on NCI-H322M lung; 69.3% in the assay on HOP-62 NSCLC; 107% with NCI-H460 lung; 93.9% in the assay on HOP-92 NSCLC. The growth was 81.4% in the assay with NCI-H522 lung, 66.2% in the assay on A549/ATCC NSCLC, 100% in the assay on 786-0 renal and 96.8% in the assay with COLO 205 colon.
Regarding `O=C1/C=C/[C@@H](O)[C@@H]2C[C@@H](O)C[C@H]2/C=C/CCC[C@H](CCO)O1`, the growth in the assay with NCI-H23 lung was 10.2%; in the assay on NCI-H226 lung, -38.9% (active); in the assay on NCI-H322M lung, 29.3%; in the assay on HOP-62 NSCLC, 31%; in the assay with NCI-H460 lung it was 15.9%; with HOP-92 NSCLC, -7.37% (active). The growth in the assay with NCI-H522 lung was -12.4% (active); with A549/ATCC NSCLC it was 17.7%; in the assay on 786-0 renal it was -51.7% (active); in the assay with COLO 205 colon it was -66.9% (active).
As to `COc1ccc2c(c1)c(/C(O)=C1\COC(=O)C1=O)cn2Cc1ccc(F)cc1`, the growth is 110% in the assay with NCI-H23 lung; 90.4% in the assay with NCI-H226 lung; 101% with NCI-H322M lung; 112% in the assay with HOP-62 NSCLC; 103% with NCI-H460 lung; 72.1% with HOP-92 NSCLC. The growth with NCI-H522 lung was 73.9%; with A549/ATCC NSCLC, 101%; in the assay with 786-0 renal it was 96.1%; in the assay on COLO 205 colon it was 108%.
As for `O=C(CCCCCNC(=O)c1cc(=O)c(O)co1)Nc1ccccc1`, the growth with NCI-H23 lung is 99.1%; with NCI-H226 lung it was 105%; with NCI-H322M lung it was 97.2%; with HOP-62 NSCLC it was 115%; in the assay on NCI-H460 lung, 111%; in the assay with HOP-92 NSCLC, 99.8%. Besides, the growth is 90.9% with NCI-H522 lung, 97.6% with A549/ATCC NSCLC, 97.5% with 786-0 renal and 120% in the assay on COLO 205 colon.
In the case of `Cc1cccc[n+]1C1c2ccccc2-c2ccccc21`, the growth with NCI-H23 lung was 103%; in the assay with NCI-H226 lung it was 96.1%; in the assay on NCI-H322M lung, 107%; in the assay on HOP-62 NSCLC, 70.5%; with NCI-H460 lung it was 106%; in the assay with HOP-92 NSCLC it was 68.9%. Also, the growth was 57.9% in the assay on NCI-H522 lung, 78.8% in the assay with A549/ATCC NSCLC, 90.7% in the assay with 786-0 renal and 75.3% in the assay on COLO 205 colon.
